# Screening data as filed in PubChem.
# Hits are enriched below; roughly 9.4% of the tested compounds scored in any of these assays.
# ALDH1A1 block – inhibitors of human aldehyde dehydrogenase 1A1. P00352. Purified ALDH1A1, NADH fluorescence, propionaldehyde substrate. Potency, µM (highest dose often 75.3 µM), without a hit: at the top dose activity, negative = inhibition, hits mostly inhibitors. 220,000 tested, 7.3% active; active = well fitted inhibition curve with a large enough effect, not every such curve was filed as active; inconclusive = small, poorly fitted or top-dose-only effect, or another doubt; inactive = no such curve, though single readings can be large or run the other way;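 also: potency is read from the fitted curve at half-maximal effect; plate controls were no enzyme wells and a reference inhibitor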
# HTT ATP protect – protects HTT-Q103 PC12 cells, measured by ATP; PC12 HTT-Q103 induced, cytoprotection, ATP luminescence, 40 h; Potency, µM (highest dose often 56.4 µM), for the others: cytoprotection (ATP increase), usual class: activators; 230,000 tested, 0.14% active; AID 1471; also: potency is read from the fitted curve at half-maximal effect; % of control where 0% means no effect; nearly all actives have a fitted effect of over 45% in size
#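 ATP quantification (ATPlite) reports survival of PC12 cells in which tebufenozide, 100 nM final, switches on Htt exon 1 with 103 glutamines linked to GFP; compounds are titrated.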
# HTT aggregate – inhibitors of mutant huntingtin aggregate formation in PC12 cells | PC12 HttQ103-GFP aggregates, Acumen cytometry, 40 h | AID 1688 | Potency, µM (doses to about 46.1 µM), for the others: at the top dose activity change, negative = inhibition, actives largely listed as inhibitors | 220,000 tested, 1.1% active; also: potency is read from the fitted curve at half-maximal effect; % is scaled to controls: 0 for no effect and ±100 for the full control effect; nearly all actives have a fitted effect of over 60% in size
#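 Ecdysone-promoter PC12 model expressing HTT exon 1 Q103 fused to GFP, induced by tebufenozide at 100 nM final. Compounds titrated; aggregates sized 1–25 µm scored on a 488 nm laser cytometer.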
# IMPase cell inh – cell-permeable inhibitors of inositol monophosphatase (IMPase); AID 901; 120,000 tested, under 10 active; CHO-M1 cells, IP1 accumulation, HTRF TR-FRET ratio; inhibition (IP1 accumulation), % at 46.1 µM; P97697; active = well fitted curve in the direction sought with a large enough effect in the signal ratio, not every such curve was filed as active; inconclusive = small, poorly fitted or top-dose-only effect, or a change in a side signal; inactive = no such curve, though single readings can be large or run the other way; the % refers to the signal ratio;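 also: cells stimulated with carbachol in lithium chloride buffer; plate controls were DMSO basal wells for no effect and reference inhibitor wells for full effect; higher means more IMPase inhibition seen as more IP1 and lower FRET ratio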
# Target sequence (P97697 whole entry, looked up): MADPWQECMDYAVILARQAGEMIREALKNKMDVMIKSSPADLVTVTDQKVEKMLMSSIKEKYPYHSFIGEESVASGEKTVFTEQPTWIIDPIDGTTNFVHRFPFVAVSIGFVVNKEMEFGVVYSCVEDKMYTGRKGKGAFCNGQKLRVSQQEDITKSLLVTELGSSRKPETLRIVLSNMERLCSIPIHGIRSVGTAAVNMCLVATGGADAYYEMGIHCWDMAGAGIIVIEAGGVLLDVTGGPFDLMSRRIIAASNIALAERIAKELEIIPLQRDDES
#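 The IP-One HTRF competitive assay in carbachol-stimulated CHO-M1 cells quantifies cellular IP1. Compounds spanned up to 46 uM final, and activity is expressed as AC50 from concentration-response fits of the ratio and donor data.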
# HPGD inh – HPGD (human) dehydrogenase inhibition | 150,000 tested, 4.3% active | purified HPGD, NADH fluorescence kinetic, PGE2 substrate | Potency, µM, for the others: at the highest dose activity change, negative = inhibition, most hits filed as inhibitors | AID 894; active = well fitted inhibition curve with a large enough effect, not every such curve was filed as active; inconclusive = small, poorly fitted or top-dose-only effect, or another doubt; inactive = no such curve, though single readings can be large or run the other way; also: potency is read from the fitted curve at half-maximal effect; % is scaled to controls: 0 for no effect and ±100 for the full control effect
# Target sequence (P15428 whole entry, looked up): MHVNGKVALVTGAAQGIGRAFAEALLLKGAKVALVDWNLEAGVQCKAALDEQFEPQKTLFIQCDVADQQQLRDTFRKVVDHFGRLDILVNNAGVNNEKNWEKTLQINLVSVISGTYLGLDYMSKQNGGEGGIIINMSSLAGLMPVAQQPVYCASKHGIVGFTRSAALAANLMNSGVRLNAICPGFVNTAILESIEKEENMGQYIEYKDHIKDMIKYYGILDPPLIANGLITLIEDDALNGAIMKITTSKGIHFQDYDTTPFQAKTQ
#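 NADH formation kinetics: reaction with 30 uM PGE2 and 1 mM NAD+ (final), 20 nM enzyme, Tris-HCl pH 8 with Tween 20, after 15 min compound preincubation at room temperature. Fluorescence change, last versus first of five reads.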
# IMPase Li inh – membrane-permeable IMPase blocker, potentiated with lithium; CHO-M1 cells, IP1 TR-FRET (IP-One), carbachol + lithium; Potency, µM (top dose mostly 59.4 µM), without a hit: at the top dose activity, negative = IMPase inhibition, usual class: inhibitors; 210,000 tested, 0.35% active; AID 1457;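 also: IP1 builds up when IMPase is blocked and the TR-FRET signal falls; potency is read from the fitted curve at half-maximal effect; plate controls were basal vehicle for no effect and high inhibitor control for full effect; nearly all actives have a fitted effect of over 50% in size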
#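 CHO cells stably expressing M1 receptor (2000/well, cultured 16–30 h) treated 30 min at 37C with compound plus low lithium. Cytosolic IP1 by TR-FRET (665/620 ratio and 620 channel) after 10 min lysis; AC50 by Hill fit.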
# * marks the source's active call; other numbers are inactive results; ? = inconclusive; . = not tested or not shown; [ ] = dose if it differs, or a comment. Unless noted, calls follow the shape of the dose curve; as a rule, active = well fitted curve in the direction sought with a large enough effect; inconclusive = small, poorly fitted or top-dose-only effect, or another doubt; inactive = no such curve, though single readings can be large; an effect the other way counts as inactive or inconclusive.
SMILES,ALDH1A1 block,HTT ATP protect,HTT aggregate,IMPase cell inh,HPGD inh,IMPase Li inh
COC(=O)c1sc(NC(=O)CSc2nncs2)c(C(=O)OC)c1C,?,-5%,-29%,2,2.8µM*,-27%[38.3 µM]
Cc1cccc(N2CCN(Cc3ccoc3)CC2)c1C,25µM*,-11%,3%[9.22 µM],-4,14µM*,-1%[38.3 µM]
CCc1nnc(NS(=O)(=O)c2ccc(NC(=S)NC(=O)c3ccc(OC)cc3)cc2)s1,18µM*,-14%[10 µM],-4%,9,?,10%
Cn1cc(-c2nc3cnc(Oc4ccccc4)nc3n(C3CC3)c2=O)c2ccccc21,-1%,-4%,.,.,.,7%
S=C(c1ccc(-c2ccc(Cl)cc2Cl)o1)N1CCCCC1,14µM*,10%[10 µM],-28%,1,?,5%
CC(=Nc1ccccc1)C1=C(O)CC(C)(C)CC1=O,3%,-23%,3%,.,.,-2%
Cc1ccc(C(=O)Nc2nc(=O)n(C(=O)C3CC3)s2)cc1,-1%,.,23%,-1,-10%,0%
Cc1ccc(Nc2nc3ccc(C)cc3nc2-n2nc(C)cc2C)c(C)c1,.,.,.,-3,.,.
CSc1nsc(/C=C/Nc2ccc(O)cc2C)c1C#N,25µM*,-36%,11%,.,.,-4%
NC(=O)[C@@H]1CSSCCC(=O)N[C@@H](CCCCN=C(N)N)C(=O)NCC(=O)N[C@@H](CC(=O)O)C(=O)N[C@@H](Cc2c[nH]c3ccccc23)C(=O)N2CCC[C@H]2C(=O)N1,.,7%,3%,.,.,.
O=C(O)c1ccc(N[C@@H]2OC[C@@H](O)[C@@H](O)[C@@H]2O)cc1,3%,-20%,-1%,.,-6%,10%
Cc1cc(/C=C2/SC(=O)NC2=O)c(C)n1-c1ccc(N2CCOCC2)cc1,-8%,12%[0.074 µM],-13%,.,8.9µM*,16%
CCOC(=O)c1sc(=S)n(C)c1NC(=O)c1ccccc1Cl,32µM*,6%[10 µM],-11%,8,28µM*,6%
Cc1c(O)c(CN(C)C)cc2c1oc(=O)c1ccccc12,.,-14%[10 µM],-14%[9.22 µM],.,.,.
C=CCn1c(-c2cccc(Cl)c2)n[nH]c1=S,11µM*,5%,6%,-22,?,8.9µM*
COc1ccc(/C=N/n2c(-c3cc(C)[nH]n3)n[nH]c2=S)cc1,.,-4%[10 µM],-3%[9.22 µM],.,.,.
Cc1ccc(NC(=O)c2c(NC(=O)C(F)(F)F)sc3c2CCCCC3)cc1,.,.,.,-1,.,.
CC(C)C1C(C#N)=C(N)SC(N)=C1C#N,8.9µM*,-9%[10 µM],4%,4,?,-15%[38.3 µM]
O=C(O)c1ccccc1SC1CC(=O)N(c2ccccc2)C1=O (stereo not drawn),2.5µM*,-15%[10 µM],16%,.,-4%,0%
O=C(NCC1CCCO1)c1cccc(F)c1 (stereo not drawn),5%,8%,2%,-3,22µM*,-6%[38.3 µM]
O=C(CSc1nc(-c2ccc(F)cc2)cs1)N1CCN(C(=O)c2ccco2)CC1,14µM*,-30%,-13%,-2,?,11%[38.3 µM]
COC(C(=O)Nc1ccc(Br)cc1F)c1ccccc1 (stereo not drawn),10µM*,-12%[10 µM],22%,.,.,2%
Cc1ccccc1-c1nc(N(C)C)c2ccccc2n1,7%,-24%,.,.,.,6%
COc1ccccc1CN1C(=O)CN(C2CCCCCC2)C(=O)C1c1ccc(F)cc1 (stereo not drawn),?,-20%,4%,-5,-4%,13%[38.3 µM]
Cn1nc(C(=O)Nc2nnc(C3CC3)s2)c2ccccc2c1=O,13µM*,-22%,-9%,.,.,-5%
SMILES,ALDH1A1 block,HTT ATP protect,HTT aggregate,IMPase cell inh,HPGD inh,IMPase Li inh
CCCCCOc1ccc(/C=C/C(=O)Nc2sc(C)c(C)c2C(=O)OCC)cc1OC,.,.,.,-2,.,.
CCN1C(=O)CSc2ccc(C(=O)NC3CCCCC3)cc21,13µM*,-30%,-12%,-4,-4%,-3%[38.3 µM]
CCOC(=O)/C=C/C(=O)Nc1ccc(Oc2ccccc2)cc1,25µM*,12%[10 µM],-7%[9.22 µM],.,.,15%
O=C1C(=O)N(CC(=O)N2CCCC2)c2ccccc21,3.5µM*,.,9%,.,.,0%
CCOC(=O)C1=C(C)NC(=O)C1CC(=O)Nc1ccccc1 (stereo not drawn),24%,16%[10 µM],-1%,-4,35µM*,10%
CC(C)CCC[C@@H](C)[C@H]1CC[C@H]2[C@@H]3CC[C@@H]4C[C@H](O)CC[C@]4(C)[C@H]3CC[C@]12C,.,11%,13%,.,.,.
CCN(CC)c1ccc(/C=N/NC(=O)c2ccco2)c(O)c1,.,-79%[10 µM],?,.,.,.
CC(C)c1ccc2oc(-c3cccc(NC(=O)c4ccc5c(c4)OCCO5)c3)nc2c1,.,.,.,-4,.,.
CCCNC(=O)OC[C@@H]1O[C@H](CCO/N=C(\C)CCN2CCCc3nc(C)c(C)cc32)C=C[C@@H]1Oc1ccc(OC)cc1,0%[13.5 µM],-6%[10 µM],.,.,.,.
CCn1c(SCC(=O)Nc2ccc(Cl)cc2)nc2nc3c(cc2c1=O)CCCC3,?,14%[10 µM],3%,-6,-10%,16%
